# Among all 39,000 compounds or so, about 3,300 (8.5%) were called active. This is one part of a sample in which actives are shown more often than they occur.
# System: HepG2
# Assay: cytotoxicity call (relative viability < 0.9)
# Conditions: 10 µM
row,SMILES,cytotoxicity call
1,COc1ccc(S(=O)(=O)N[C@H]2CC[C@H](CC(=O)N3CCC(Cc4ccccc4)CC3)O[C@@H]2CO)cc1,inactive
2,O=C(N[C@H]1CCS(=O)(=O)C1)N1CCCCC1,inactive
3,CN(Cc1cc(Br)cc(Br)c1N)C1CCCCC1.Cl,inactive
4,C[C@H]1CN([C@@H](C)CO)C(=O)Cc2cc(NC(=O)Nc3cccc4ccccc34)ccc2O[C@@H]1CN(C)Cc1ccc(Cl)c(Cl)c1,inactive
5,COc1ccccc1C(=O)Nc1ccc2c(c1)C(=O)N(C)[C@@H]1CC[C@H](CC(=O)NCCc3ccncc3)O[C@@H]1CO2,inactive
6,C[C@@H]1CCCCO[C@H](CN(C)CC2CCCCC2)[C@H](C)CN([C@@H](C)CO)C(=O)c2cc(NC(=O)Nc3ccc(C(F)(F)F)cc3)ccc2O1,active
7,C[C@@H]1CN([C@@H](C)CO)C(=O)c2cc(C#Cc3cccnc3)cnc2O[C@@H]1CN(C)Cc1ccc(F)cc1,inactive
8,CCCNC(=O)Nc1ccc2c(c1)OC[C@@H](C)N(C(=O)C1CCOCC1)C[C@H](C)[C@@H](OC)CN(C)C2=O,inactive
9,COc1cccc(NC(=O)N(C)C[C@H]2Oc3ncc(C#Cc4ccncc4)cc3C(=O)N([C@H](C)CO)C[C@@H]2C)c1,inactive
10,CCS(=O)(=O)NCC[C@H]1CC[C@H](NS(=O)(=O)c2cccc(F)c2)[C@@H](CO)O1,inactive
11,C[C@@H]1CN([C@H](C)CO)C(=O)c2cc(C#Cc3cccc(F)c3)cnc2O[C@@H]1CN(C)C(=O)C1CCOCC1,inactive
12,O=[N+]([O-])c1ccc2nc(CO)[nH]c2c1,inactive
13,CC(C)(C)c1cc(NC(=O)Nc2ccc(Oc3ccnc4nc(O)cnc34)cc2F)n(-c2ccccc2)n1,inactive
14,COc1ccc2c3c([nH]c2c1)[C@@H](CO)N(Cc1ccncc1)C[C@]13CCN(CC1)Cc1ccc(cc1)-c1ccccn1,inactive
15,CCC(CC)c1nc(Nc2ccccc2)c2ccccc2n1,inactive
16,C[C@@H]1COCCC(=O)N1,inactive

# — the antibiotic and cytotoxicity screens of Wong et al. (2023)
